# Bioassay records (PubChem BioAssay)
# BCLXL inh: inhibitors of human Bcl-xL, primary screen, biochemical, fluorescence polarization, HTS; 320,000 compounds, 0.7% hits; GST-Bcl-xL / FITC-Bim BH3 peptide fluorescence polarization; Bcl-2-like protein 1 (Homo sapiens), Q07817; inhibition, % at 10.9 µM;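 active means inhibition above the mean of all tested compounds plus 3 SD, cutoff set per campaign, cut at about 30% in these data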;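 further: inhibitors lower millipolarization by displacing the labeled peptide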
# Target sequence (Q07817 whole entry, looked up): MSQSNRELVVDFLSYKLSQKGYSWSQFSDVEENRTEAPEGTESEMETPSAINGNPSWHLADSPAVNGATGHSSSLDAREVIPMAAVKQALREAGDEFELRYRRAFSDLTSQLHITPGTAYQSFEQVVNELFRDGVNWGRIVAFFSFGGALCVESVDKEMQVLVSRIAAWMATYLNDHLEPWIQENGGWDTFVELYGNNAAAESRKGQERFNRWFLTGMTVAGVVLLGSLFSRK
# MEX-5 binding: MEX-5 zinc finger RNA-binding disruptors – biochemical, C. elegans, fluorescence polarization, MLPCN library, primary screen. MEX-5/FITC-TCR2 RNA binding; stronger effect = lower value. activity score (negative = inhibition of binding), % at 10 µM. 300,000 compounds, 0.38% hits. AID 1832, 2009;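 active means inhibition past about -25% in most replicates, and total fluorescence under double the plate's negative control median, limit read from the data; inconclusive means replicates evenly split on the limit, or fluorescence at least double controls; inactive means too little inhibition in most replicates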
# MCL1 BIM primary: inhibitors of MCL1 binding to BIM-BH3, primary screen, biochemical, fluorescence polarization | Induced myeloid leukemia cell differentiation protein Mcl-1 (Homo sapiens), Q07820 | GST-MCL1 / FITC-Bim-BH3 fluorescence polarization | inhibition, % at 10.9 µM | 320,000 compounds, 0.68% hits | AID 2057, 2009;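 active means inhibition above the mean inhibition of all tested compounds plus 3 SD, set per campaign, cut at about 40% in these data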;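 further: higher means more loss of mP so more displacement of Bim peptide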
# GLD-1 TGE inh: GLD-1/TGE RNA complex disruptors, primary screen, biochemical, fluorescence polarization. Female germline-specific tumor suppressor gld-1 (Caenorhabditis elegans), Q17339. purified GLD-1 + fluorescein TGE RNA. inhibition, % at 5.96 µM. 320,000 compounds, 0.44% hits;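 active means percent inhibition above a per-plate cutoff, the plate mean of test compounds plus 3 SD, cut at about 30% in these data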
# Target sequence (Q17339 whole entry, looked up): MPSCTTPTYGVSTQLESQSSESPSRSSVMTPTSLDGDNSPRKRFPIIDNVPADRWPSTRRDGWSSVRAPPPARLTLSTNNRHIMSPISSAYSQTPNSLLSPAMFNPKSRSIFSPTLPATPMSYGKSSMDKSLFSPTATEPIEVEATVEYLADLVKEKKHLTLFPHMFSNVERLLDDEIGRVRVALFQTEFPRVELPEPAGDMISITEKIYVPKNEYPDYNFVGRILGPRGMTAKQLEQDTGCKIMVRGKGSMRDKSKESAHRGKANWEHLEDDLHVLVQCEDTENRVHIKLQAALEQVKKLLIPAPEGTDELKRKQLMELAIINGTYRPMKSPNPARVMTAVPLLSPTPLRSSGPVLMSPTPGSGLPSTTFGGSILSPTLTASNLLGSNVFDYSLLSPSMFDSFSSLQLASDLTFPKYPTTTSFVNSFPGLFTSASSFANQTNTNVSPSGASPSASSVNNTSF
# Yeast superoxide: reduction of superoxide in aged yeast, primary screen, HTS; S. cerevisiae aged cells, superoxide DHE fluorescence; stronger effect = lower value; superoxide response (% of plate mean), % at 10 µM; 330,000 compounds, 0.18% hits;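 active means superoxide response under a set limit, about three screen SD below normal, cut at about 65% in these data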;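 further: yeast aged for seven days with compound at 30 °C before DHE staining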
# LANA-H2A inh: blockers of LANA interaction with H2A/H2B – biochemical, FP readout, HTS, primary screen. Protein LANA1 (Human herpesvirus 8 type P (isolate GK18)), Q9QR71. cell-free LANA-H2A/H2B peptide, fluorescence polarization. inhibition, % (concentration not given with the values). 320,000 compounds, 0.6% hits; in the data active means inhibition mostly above about 10%, no sharp cut-off; inactive means mostly below about 6.7%
# BCLXL inh confirm: Bcl-xL inhibitors blocking Bim BH3 binding, confirmation, counter-screen for MCL1 inhibitor project, biochemical, fluorescence polarization; GST-Bcl-xL / FITC-Bim BH3 peptide FP binding; AID 2166, 2009; inhibition, % at 10.9 µM; shares compounds with MCL1 BIM primary; 1,700 compounds, 54% hits;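 active means inhibition above a cutoff equal to the mean inhibition of all tested compounds plus 3 SD, cut at about 30% in these data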
# MCL1 BIM confirm: inhibitors of MCL1 binding to BIM-BH3, confirmation, biochemical, fluorescence polarization, triplicate. shares compounds with MCL1 BIM primary. inhibition, % at 10.9 µM. AID 2168, 2009. GST-MCL1 / FITC-Bim-BH3 fluorescence polarization. 1,700 compounds, 61% hits;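 active means inhibition above the average of all tested compounds plus 3 SD, cut at about 40% in these data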
# GLD1 RNA confirm: GLD-1/TGE RNA binding inhibitors, retest, confirmation, biochemical, fluorescence polarization, triplicate; shares compounds with GLD-1 TGE inh; GLD-1/FL-TGE RNA fluorescence polarization; inhibition, % at 5.96 µM; 550 compounds, 10% hits; AID 2459, 2010;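 active means average inhibition across triplicates above the hit cutoff set in the primary screen, cut at about 32% in these data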
# Superoxide pick: superoxide lowering in aged yeast cells, confirmation, cherry picked compounds | superoxide response (% of plate), % at 10 µM | shares compounds with Yeast superoxide | 850 compounds, 1% hits | S. cerevisiae aging, superoxide DHE fluorescence; stronger effect = lower value;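 active means superoxide signal below 65% of the plate average of sample wells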;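 further: cells aged with compound for 7 days at 30 degrees C before staining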
# DHE fluor count: DHE quenching or ROS scavenging interference in aged yeast, artefact control for yeast caloric restriction mimetic project, S. cerevisiae BY4741, flow cytometry. shares compounds with Yeast superoxide. DHE fluorescence; stronger effect = lower value. fluorescence response, % at 10 µM. 850 tested, under 10 active. AID 435000, 2010;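 active means fluorescence response below 15%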
# Hits are given with their value; n = inactive; u = inconclusive; x = no result given; + = active, no number. Compounds with a hit are over-represented: about 1.9% of the library has one in this group of screens.
SMILES,BCLXL inh,MEX-5 binding,MCL1 BIM primary,GLD-1 TGE inh,Yeast superoxide,LANA-H2A inh,others
Cc1cccc(NC(=O)N2C[C@H]3C[C@@H](C2)c2cccc(=O)n2C3)c1,n,n,n,n,n,n,
CC(C)(O)[C@H]1O[C@H]2CC[C@@]3(C)[C@@](O)(CC[C@H]4Cc5c([nH]c6ccccc56)[C@@]43C)C2=CC1=O,83,-28,100,74,n,n,BCLXL inh confirm=60;MCL1 BIM confirm=76
CN1CCc2cccc(Cl)c2CC1,n,x,n,n,n,n,
COC(=O)CCCCC1SCC(NC(=O)c2ccccc2)C1Cl (configuration not stated),48,n,46,38,n,n,GLD1 RNA confirm=n
C[C@]12CCC3C(CC[C@H]4C[C@H](O)CC[C@]34C)C1C[C@@H](CCCCl)[C@@H]2O (some centres not stated),x,x,x,n,58,n,Superoxide pick=n;DHE fluor count=n
COc1cc2c(cc1O)C[C@H]1c3c(cc(O)c(OC)c3-2)CCN1C,n,x,n,n,n,n,
CCCCCCn1c(=O)c(C(=O)Nc2c(C)n(C)n(-c3ccccc3)c2=O)c(O)c2ccccc21,n,n,n,n,n,n,
CNC(=O)Oc1ccc(-c2cn3cc(Cl)ccc3n2)cc1,n,n,n,n,n,n,
C[C@]12CCC3C(CC[C@H]4C[C@H](N)CC[C@]34C)C1CC[C@H]2O (some centres not stated),n,n,n,n,n,n,Superoxide pick=n;DHE fluor count=n
C=CC[C@@H](CC/C=C/C=C/CC/C=C\[C@@H]1CSC([C@@H]2C[C@@H]2C)=N1)OC,x,x,x,n,n,x,
CCN(CC)CCN1Cc2ccccc2C1=N,32,n,n,36,n,n,GLD1 RNA confirm=n
N#CC(C#N)=Cc1ccc(-c2ccccc2F)o1,62,x,100,n,n,n,BCLXL inh confirm=123;MCL1 BIM confirm=150
CC1CN=C(NCc2ccc(F)cc2)S1 (configuration not stated),n,n,n,n,n,n,
Fc1cccc(C2NCc3ccccc3-n3cccc32)c1 (configuration not stated),n,n,n,n,n,n,
CN1CCc2nc(N)c(C#N)c(-c3ccccc3)c2C1,61,n,69,46,n,n,BCLXL inh confirm=n;MCL1 BIM confirm=n
CN(C)C(Cc1ccc(C#N)cc1)C(=O)c1ccccc1 (configuration not stated),n,n,n,n,n,n,
COc1cc2c(cc1OC)-c1c(OC)c(OC)c(OC)c3ccnc(c13)C2=O,52,-83,55,41,x,n,BCLXL inh confirm=59;MCL1 BIM confirm=56;GLD1 RNA confirm=41
Nc1ccc2nonc2c1[N+](=O)[O-],+,u,+,+,n,29,BCLXL inh confirm=+;MCL1 BIM confirm=+;GLD1 RNA confirm=158
N#Cc1ccc(/C=C/C(=O)O)cc1,n,x,n,55,n,n,GLD1 RNA confirm=n
COc1ccc2[nH]c(C)c(CCNCc3cc(OC)c4c(c3)OCO4)c2c1,n,x,n,n,n,n,
COc1cc(CC2(CCc3ccncc3)C(=O)NC(=O)NC2=O)cc(OC)c1OC,n,n,n,n,n,n,
O=C(Cc1cccs1)N1CCC2(CC1)OCCO2,n,n,n,n,n,n,
C1CCC2CCCCC2C1 (configuration not stated),n,x,n,n,n,n,
CC(=O)O[C@@H]1CC[C@]2(C)C3CC[C@@]4(C)C(C[C@@H](O)[C@@H]4O)C3[C@@H](OC(C)=O)C[C@H]2C1 (some centres not stated),x,x,x,n,n,n,Superoxide pick=n;DHE fluor count=n
Cc1cc(Cl)nc(N)n1,n,n,n,n,51,n,Superoxide pick=n;DHE fluor count=n
SMILES,BCLXL inh,MEX-5 binding,MCL1 BIM primary,GLD-1 TGE inh,Yeast superoxide,LANA-H2A inh,others
COc1ccc(-n2nc(C(=O)NCC(=O)N3CCC4(CC3)OCCO4)c3ccccc3c2=O)c(OC)c1,n,n,n,n,n,n,
CCN(CC)c1ccc(N=Cc2c(O)n(-c3ccc(OC)cc3)c(=O)[nH]c2=O)cc1,n,-34,41,n,n,n,BCLXL inh confirm=113;MCL1 BIM confirm=n
N=c1sccn1Cc1ccccc1F,x,n,x,x,n,n,
Cn1cccc1C1CCCN1CC(=O)Nc1ccc(C#N)c(Cl)c1 (configuration not stated),x,x,x,n,n,n,
C=C1C(O)[C@@H]2O[C@]3(CC[C@H](/C=C/C(C)[C@@H]4CC(C)=CC5(O[C@H](C[C@@](C)(O)C(=O)O)CCC5O)O4)O3)CC[C@H]2O[C@@H]1C(O)CC(C)[C@H]1OC2(CCCCO2)CCC1C (some centres not stated),x,x,x,n,47,n,Superoxide pick=48;DHE fluor count=n
C[C@]12CCC3C(CC[C@H]4C[C@@H](O)CC[C@]34C)C1C[C@H](Br)[C@@H]2O (some centres not stated),x,x,x,n,n,n,Superoxide pick=n;DHE fluor count=n
C[n+]1c(-c2ccccc2)c2cc(N)ccc2c2ccc(N)cc21,155,-90,+,136,n,n,BCLXL inh confirm=189;MCL1 BIM confirm=+
CNC(=O)Oc1cccc(-c2cn3cc(OC(=O)NC)ccc3n2)c1,n,x,n,42,n,n,GLD1 RNA confirm=n
CN1CCc2cc(O)cc3c2[C@H]1Cc1ccc(O)c(O)c1-3,n,-85,48,n,n,n,BCLXL inh confirm=54;MCL1 BIM confirm=54
O=c1[nH]c(O)c(C=Nc2ccc(F)c(Cl)c2)c(=O)[nH]1,n,n,n,n,60,n,Superoxide pick=n;DHE fluor count=n
